Compound activity as filed in PubChem.
D2 ag-1: HTS Assay for Allosteric Agonists of the Human D2 Dopamine Receptor: Primary Screen for Agonists. D(2) dopamine receptor (Homo sapiens), P14416. HEK293 T-REx D2 cells, calcium flux agonist mode. activation, % at 2 µM. 0.53% of 340,000 active. AID 485358, 2010;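 active means activation over 3 SD above normal in the single-dose calcium agonist read, cut at about 30% in these data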; further: 0% is about no effect
Target sequence (P14416 whole entry, looked up): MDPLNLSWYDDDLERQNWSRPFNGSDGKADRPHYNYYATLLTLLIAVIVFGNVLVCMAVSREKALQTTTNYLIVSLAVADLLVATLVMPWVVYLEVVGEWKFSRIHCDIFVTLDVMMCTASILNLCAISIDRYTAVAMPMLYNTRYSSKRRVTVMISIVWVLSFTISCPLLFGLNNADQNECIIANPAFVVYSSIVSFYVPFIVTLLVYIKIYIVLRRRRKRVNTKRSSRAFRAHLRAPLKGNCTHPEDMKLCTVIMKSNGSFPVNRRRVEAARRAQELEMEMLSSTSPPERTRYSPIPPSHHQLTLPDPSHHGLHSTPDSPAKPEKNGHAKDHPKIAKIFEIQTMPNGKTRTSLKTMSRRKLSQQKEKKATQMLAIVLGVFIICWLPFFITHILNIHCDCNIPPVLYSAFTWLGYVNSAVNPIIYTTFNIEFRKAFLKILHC
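Tetracycline-induced HEK293 Trex cells with D2 receptor force-coupled to calcium signaling, plated overnight at 30 C and loaded with no-wash calcium dye. Calcium flux read kinetically for 180 s after compound addition; responses flag agonists.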
D2 ag-2: Beta-Arrestin HTS for Positive Allosteric Modulators of the Human D2 Dopamine Receptor: Agonists; D(2) dopamine receptor (Homo sapiens), P14416; activation, % (test concentration not listed); 0.084% of 360,000 active; AID 624465, 2012; DiscoveRx PathHunter D2 beta-arrestin, luminescence, 90 min; 100% = 57 uM dopamine signal; in the data active means activation above about 40%; inconclusive means between about 15% and that limit
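DiscoveRx PathHunter D2 beta-arrestin cells (2,100/well) attached overnight, then compound-stimulated 90 min at 37 C in HBSS/10 mM HEPES/0.1% Tween-20 buffer; beta-galactosidase complementation read by luminescence after 1 h at ambient temperature. Dopamine 57 uM final (EC100) as control.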
D2 PAM-1: HTS Assay for Positive Allosteric Modulators of the Human D2 Dopamine Receptor: Primary Screen for Potentiators; potentiation, % at 10 µM; HEK293 T-REx D2, calcium flux, EC20 dopamine potentiation; 0.34% of 340,000 active; AID 485347, 2010;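 active means potentiation over 3 SD above the plate norm, cut at about 30% in these data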; further: 0% is about no effect
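Cells plated with tetracycline inducer and held overnight at 30 C; calcium dye loaded 30–90 min at room temperature; baseline taken, compound added and read 180 s; EC20 dopamine then added and read 180 s.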
D2 antag: HTS Assay for Allosteric Antagonists of the Human D2 Dopamine Receptor: Primary Screen for Antagonists | 2% of 340,000 active | D(2) dopamine receptor (Homo sapiens), P14416 | inhibition, % at 10 µM | HEK293 TREx D2 cells, calcium flux, dopamine EC80; in the data active means inhibition above about 30%; inactive means below that, where a call was filed; further: 0% is about no effect
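Tetracycline-induced HEK293 T-REx cells expressing D2 force-coupled to calcium signalling were dye-loaded, exposed to compound for 180 s, then challenged with an EC80 of dopamine; calcium flux was followed kinetically for a further 180 s.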
D2 PAM-2: Beta-Arrestin HTS for Positive Allosteric Modulators of the Human D2 Dopamine Receptor: Potentiators; D(2) dopamine receptor (Homo sapiens), P14416; DiscoveRx D2 beta-arrestin cells, luminescence, 90 min; 100% = 57 uM dopamine signal; potentiation, % (no concentration beside the values); 0.23% of 360,000 active; AID 624464, 2012; in the data active means potentiation above about 50%; inconclusive means mostly about 30% to 49%
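D2 cells co-treated with compound plus 50 nM dopamine (EC20) for 90 min at 37 deg C to detect potentiation. Beta-arrestin recruitment was read as enzyme-fragment luminescence after 1 h at ambient temperature. Full response was set by 57 uM dopamine.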
Numbers without * were called inactive; ? = inconclusive; / = no result shown. Rows were chosen to be rich in hits. Some 2.4% of all compounds tested hit in one or more screens of this group.

SMILES | D2 ag-1 | D2 ag-2 | D2 PAM-1 | D2 antag | D2 PAM-2
Cc1cc(C(=O)CSc2nnc(-c3ccc(F)cc3)o2)c(C)n1CC1COc2ccccc2O1 (stereo not given) | -0.2 | -0.7 | -8.5 | 41.2* | -4.2
COc1ccc(-c2noc(N3CCC(C(=O)NCc4ccccc4Cl)CC3)n2)cc1 | 1.2 | -2.0 | 13.9 | 47.6* | -3.0
CCOC(=O)CNc1ccc2c(c1)OCO2 | -0.6 | -4.9 | / | 39.9* | -15.3
CCOCCn1c(CN2CCN(c3ccc(F)cc3)CC2)nc2c1c(=O)n(C)c(=O)n2C | 0.3 | -2.3 | 2.9 | -19.9 | -15.4
COc1ccc(CCNS(=O)(=O)c2cc3c4c(c2)CC(=O)N4CCC3)cc1 | -0.1 | -2.9 | -4.0 | 34.7* | -4.1
COc1ccc(CN2Cc3cccc4c3[C@@H](CC2=O)[C@H](O)[C@H](O)C4)cc1 | -0.5 | -1.3 | -3.9 | -17.9 | 0.1
O=S1(=O)NC(=NCc2ccccc2)c2ccccc21 | 0.4 | -3.1 | -7.1 | 30.5* | 5.4
CN(C)CCC=C1c2ccccc2CCc2ccccc21 | -0.4 | -4.0 | -29.4 | 63.6* | -36.0
Cc1ccc(-c2noc(CNC(=O)c3ccccc3)n2)cc1 | -0.7 | / | -2.0 | / | /
CC(=O)Oc1ccc(N(c2ccccc2)S(=O)(=O)c2ccc(C)cc2)cc1 | 1.8 | -2.7 | 38.7* | -15.9 | -3.7
C/C(CC(=O)Nc1ccccn1)=N\NC(=O)c1ccccc1O | 2.6 | -6.4 | 3.3 | 46.9* | -13.3
Cc1cc(NC(=O)CCC(=O)N(Cc2ccco2)C2(C(=O)NC3CCCC3)CCCCC2)no1 | 0.1 | -9.0 | 1.1 | 5.0 | -9.6
COc1cc(SC)ccc1C(=O)Nc1nc2ccccc2[nH]1 | 0.9 | -11.0 | -6.6 | 33.9* | -13.3
CC(C)CCn1c(=O)c2sccc2n2c(CCCC(=O)NC(C)C)nnc12 | -0.3 | / | -8.3 | / | /
Cc1ccc2c(c1)c1c(c(=O)n(-c3ccccc3)c(=O)n1CC(=O)c1ccc(F)cc1)n2C | 0.2 | / | 0.3 | / | /
O=C(c1cccc(F)c1F)N1CCCc2ccccc21 | 1.1 | 0.4 | 1.7 | -12.0 | -11.2
CCOC(=O)c1ccc(NC(=O)c2noc3c2CCCC3)cc1 | / | / | 6.8 | / | /
c1ccc(Cn2nnnc2C(c2cccs2)N2CCSCC2)cc1 (stereo not given) | 0.3 | -1.8 | -12.7 | 32.9* | -10.6
O=C(Nc1ccccc1)C(=O)Nc1ccc2c(c1)N(C(=O)C1CC1)CCC2 | 0.0 | 2.6 | 1.4 | 35.2* | -26.9
O=C(CCC1N=C2c3ccccc3N=C(SCC(=O)Nc3ccccc3F)N2C1=O)NCc1ccccc1 (stereo not given) | -1.9 | / | 5.0 | / | /
O=C(c1ccc2c3c(cccc13)CC2)C1CCCN(Cc2ccccn2)C1 (stereo not given) | -0.4 | -1.6 | -17.8 | 36.7* | -6.6
CCOC(=O)c1c(CN2CCCCC2)n(C)c2cc(Br)c(O)c(CN(C)C)c12 | 0.4 | -5.3 | -32.9 | 60.5* | -5.9
CCc1nc2c(c(=O)c3ccccc3n2C)c(=O)n1C1CCCCCC1 | 58.5* | -1.0 | -9.8 | 24.8 | -13.1
CC1CC(C)CN(CCOc2ccc(Cl)cc2Cl)C1 (stereo not given) | / | -2.3 | / | / | -18.2
Cc1csc(SC(C)C(=O)Nc2ccc(Cl)cn2)n1 (stereo not given) | -1.3 | -4.4 | -17.1 | 43.2* | -16.2
SMILES | D2 ag-1 | D2 ag-2 | D2 PAM-1 | D2 antag | D2 PAM-2
CCOC(=O)c1ccc(NC(=O)c2oc(=O)c3ccccc3c2-c2ccccc2)cc1 | 0.1 | / | 0.5 | / | /
FC(F)(F)c1ccc(N2CCOCC2)c(NC2=NCCCCC2)c1 | 0.1 | 1.8 | -10.5 | -9.8 | -2.0
Cc1cccc(C(=O)NCC(=O)OCc2cc(=O)n3nc(CC(C)C)sc3n2)c1 | -0.7 | / | -0.4 | / | /
COc1ccc(N(CC(=O)NCCc2ccc(C)cc2)S(=O)(=O)c2c(C)noc2C)cc1 | -0.3 | 3.6 | -7.2 | 0.7 | 18.8
CSc1ccccc1NC(=O)CSc1n[nH]c(C)c1[N+](=O)[O-] | 0.3 | -1.8 | 0.2 | 40.7* | -6.0
Cc1c(Cc2ccccc2)sc(/N=C/c2c(O)ccc3ccccc23)c1C(N)=O | 1.3 | -1.9 | -8.5 | -7.4 | 57.3*
CCCCN(C)CCCNC(=O)c1ccc2c(c1)N(CC)C(=O)c1ccccc1S2=O (stereo not given) | -0.6 | -3.6 | -32.3 | 69.8* | -18.9
CCN(CC)CCCOC(=O)C(c1ccccc1)c1ccccc1 | -2.3 | -5.4 | -21.4 | 49.7* | -82.0
CN1CCN(/C=N/C2=C(C#N)C(c3ccccc3)C3=C(CC(C)(C)CC3=O)O2)CC1 (stereo not given) | -0.5 | -0.9 | 36.4* | 6.9 | -18.2
CCOc1cccc(CNC(=O)c2ccc(N3CCCC3)c(NC(=O)NCc3ccc(F)cc3)c2)c1 | / | / | -1.3 | / | /
Cc1cc(C)c(OCC(=O)N(Cc2ccc(N(C)C)cc2)CC2CCCO2)c(C)c1 (stereo not given) | -0.3 | / | 5.0 | / | /
O=C(CCC(=O)N1CCSc2ccccc21)Nc1ccc(Cl)cc1 | -0.1 | / | 2.2 | / | /
Cc1ccc(-c2onc3ccc(C4(C)OCCO4)cc23)cc1 | / | 12.7 | / | / | 68.8*
COc1cc(NC(=O)CCCC(=O)OCC(F)(F)C(F)F)nc(OC)n1 | -1.2 | -0.2 | 6.4 | 52.2* | 9.8
Cc1cc(NC(=O)Nc2ccc(F)cc2F)n(C)n1 | 6.3 | -3.9 | -4.5 | 13.3 | -9.7
COc1ccc(NC(=O)N2CCC(C(=O)c3ccc(F)cc3)CC2)cc1 | -0.1 | 0.6 | 7.7 | -14.6 | -15.2
COc1ccccc1N1CCN(C(=O)CSc2nc3ccccc3nc2Cc2ccccc2)CC1 | / | / | 4.6 | / | /
O=C(CSCc1ccc([N+](=O)[O-])cc1)NN=C1CCCCCC1 | -0.9 | -1.1 | 35.4* | -2.6 | 18.6
Cc1cc2nc(C3CCCN(C(=S)Nc4ccccc4)C3)[nH]c2cc1C (stereo not given) | -1.0 | -0.1 | 7.3 | 31.0* | -8.3
O=C(NCCS(=O)(=O)N1CCN(c2cccc(Cl)c2)CC1)C1CCCC1 | 0.4 | -2.6 | -2.3 | -3.4 | -20.8
COc1ccc(CCN(C)C/C=C/c2ccccc2[N+](=O)[O-])cc1OC | 0.5 | -4.1 | -22.5 | 57.3* | -21.6
COc1cc(N)c(Cl)cc1C(=O)OCC(=O)N1CCc2ccccc21 | 1.5 | 0.7 | 7.1 | -3.1 | -2.9
CSCCC(NC(=O)c1ccccc1)C(=O)Nc1ccncc1 (stereo not given) | -0.1 | 3.4 | -7.4 | -32.6 | -1.0
CCNc1nc(NC(C)(C)C)nc(N(C#N)CC)n1 | 0.6 | -0.8 | 30.7* | -26.5 | -7.5
CCN(c1cccc(C(F)(F)F)c1)S(=O)(=O)c1ccc2c(c1)CCN2C(C)=O | 0.0 | -1.1 | -8.9 | 31.0* | -26.5
